Screening data from PubChem BioAssay.
Mdm2 MdmX PPI: inhibitors of human Mdm2/MdmX interaction | O15151+Q00987 | SaOS-2 split-luciferase Mdm2/MdmX complementation, luminescence | inhibition, % at 8 µM | hit rate 3% among 330,000 | AID 485346;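 active means inhibition of at least 50% at 8 µM in the primary screen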
Target sequence (O15151 whole entry, looked up): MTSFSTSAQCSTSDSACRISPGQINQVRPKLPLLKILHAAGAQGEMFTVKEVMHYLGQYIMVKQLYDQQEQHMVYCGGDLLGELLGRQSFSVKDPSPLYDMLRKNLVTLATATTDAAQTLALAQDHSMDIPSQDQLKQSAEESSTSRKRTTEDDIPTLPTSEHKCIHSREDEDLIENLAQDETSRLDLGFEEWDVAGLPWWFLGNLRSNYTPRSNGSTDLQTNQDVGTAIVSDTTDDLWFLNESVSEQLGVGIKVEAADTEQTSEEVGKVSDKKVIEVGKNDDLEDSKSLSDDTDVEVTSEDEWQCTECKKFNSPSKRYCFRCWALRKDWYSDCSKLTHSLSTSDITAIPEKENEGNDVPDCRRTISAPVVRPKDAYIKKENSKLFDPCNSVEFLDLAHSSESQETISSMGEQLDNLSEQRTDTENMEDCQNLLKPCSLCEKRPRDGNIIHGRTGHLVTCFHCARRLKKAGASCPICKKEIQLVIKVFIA
Target sequence (Q00987 whole entry, looked up): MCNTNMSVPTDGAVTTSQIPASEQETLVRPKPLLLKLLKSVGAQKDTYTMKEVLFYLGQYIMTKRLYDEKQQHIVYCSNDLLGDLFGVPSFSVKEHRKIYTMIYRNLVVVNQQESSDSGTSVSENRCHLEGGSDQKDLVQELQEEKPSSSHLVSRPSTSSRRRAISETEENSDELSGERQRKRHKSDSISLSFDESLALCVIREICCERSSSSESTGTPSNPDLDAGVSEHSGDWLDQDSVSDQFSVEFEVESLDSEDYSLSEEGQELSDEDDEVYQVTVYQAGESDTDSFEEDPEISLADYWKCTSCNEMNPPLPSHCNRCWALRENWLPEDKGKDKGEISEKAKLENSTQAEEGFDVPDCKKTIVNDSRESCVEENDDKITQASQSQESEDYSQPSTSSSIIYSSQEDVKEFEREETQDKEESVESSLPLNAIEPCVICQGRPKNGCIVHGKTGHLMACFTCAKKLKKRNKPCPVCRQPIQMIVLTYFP
CF NFkB block: inhibitors of cystic fibrosis induced NF-kB | KKLEB NF-kB-GFP reporter, PAF-induced, GFP fluorescence overnight | inhibition, % at 5 µM | hit rate 0.86% among 360,000 | AID 588850;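 active means at least 50% inhibition at 5 µM, scaled per plate between neutral and stimulator controls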;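 further: PAF is a Pseudomonas aeruginosa culture filtrate used as stimulus; plate controls were PAF-stimulated DMSO wells for no effect and unstimulated DMSO wells for full effect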
HSP90 inh: blocks HSP90-mediated luciferase refolding in reticulocyte lysate; Rabbit reticulocyte lysate, luciferase refolding luminescence, 3 h; inhibition, % at 5.6 µM; hit rate 0.91% among 290,000;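 active means inhibition above the screen-wide mean plus 3 SD, computed separately per campaign, cut at about 16% in these data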;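 further: 0% = DMSO wells and 100% = 60 µM geldanamycin wells; inhibitors lower the luminescence because luciferase stays unfolded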
KKLEB cytotox: reduces viability of KKLEB cystic fibrosis airway cells; KKLEB CF airway cells viability, ATPlite luminescence, overnight; active compounds read low; cells stimulated with P. aeruginosa culture filtrate; activity change (cytotoxicity), % at 5 µM; hit rate 0.36% among 360,000; AID 602141;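 active means corrected activity change at or below -50% at 5 µM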
LGR2 antag: blocks bursicon-induced cAMP signaling via Drosophila LGR2. HEK293 LGR2, CRE-luciferase, bursicon-stimulated, 4 h. inhibition, % at 9.99 µM. hit rate 0.35% among 380,000;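 active means drop in luminescence signal, shown as inhibition above about 50% in the replicate tests, limit read from the data, passing the limit was not always enough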;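 further: agonist challenge used bursicon conditioned medium at about half maximal strength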
Peg3 prom inh-1: reduces Peg3 promoter-driven luciferase expression in HeLa. hit rate 1.7% among 360,000. AID 588405. inhibition, % at 20 µM. HeLa PEG-Prom luciferase reporter, luminescence, overnight;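 active means inhibition of at least 50% at 20 µM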
HSP90 confirm: confirmation of HSP90 inhibitors | inhibition, % at 5.9 µM | rabbit reticulocyte lysate, luciferase refolding luminescence, 3 h | AID 1846 | hit rate 64% among 2,300 | shares compounds with HSP90 inh; in the data active means inhibition above about 18%;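 further: 0% = vehicle wells and 100% = reference inhibitor wells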
FLuc counter-1: blocks native firefly luciferase in HSP90 counter-screen; shares compounds with HSP90 inh; purified native firefly luciferase, luminescence; inhibition, % at 5.9 µM; hit rate 48% among 2,300;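 active means inhibition above the mean inhibition of all tested sample wells plus 3 SD, cut at about 10% in these data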;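 further: 0% = DMSO with luciferase and 100% = wells lacking luciferase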
Mdm2-MdmX conf: human Mdm2/MdmX binding inhibition, confirmed. shares compounds with Mdm2 MdmX PPI. luminescent assay. inhibition, % at 8 µM. hit rate 55% among 10,000; in the data active means inhibition above about 40%
FLuc counter-2: inhibits full-length luciferase, flagging false Mdm2/MdmX hits; shares compounds with Mdm2 MdmX PPI; SaOS-2 full-length luciferase counterscreen, luminescence; inhibition, % at 8 µM; hit rate 77% among 6,200;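 active means mean inhibition at 8 µM reaching about 37%, which flags the compound as non-specific, limit read from the data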;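 further: p53-null SaOS-2 cells with luciferase driven by a doxycycline-inducible promoter; compound on cells about two nights before reading with doxycycline added after day one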
Peg3 prom inh-2: confirmation of Peg3 promoter inhibitors. shares compounds with Peg3 prom inh-1. HeLa PEG-Prom luciferase reporter, luminescence, overnight. inhibition, % at 20 µM. hit rate 84% among 1,300. AID 602417;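 active means at 20 µM dose, 40% or more inhibition averaged across four replicates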
* marks the source's active call; other numbers are inactive results; . = no result shown. Sampled rows, rich in hits. Any-hit rate of the full collection: about 3.6%.

SMILES	Mdm2 MdmX PPI	CF NFkB block	HSP90 inh	KKLEB cytotox	LGR2 antag	Peg3 prom inh-1	HSP90 confirm	FLuc counter-1	Mdm2-MdmX conf	FLuc counter-2	Peg3 prom inh-2
O=C(O)c1ccc2nc(-c3ccccc3)sc2c1	-136.1	14.5	94.6*	1.8	63.0*	86.8*	95.0*	78.8*	.	.	45.9*
C[C@H](NC(=O)C[C@@H]1CC[C@H](NC(=O)C2CCC2)[C@H](CO)O1)c1ccccc1	.	.	.	.	16.9	.	.	.	.	.	.
CC1CCN(c2nc3ccc(C(=O)O)cc3s2)CC1	37.5	-6.9	96.7*	7.0	.	106.1*	100.3*	92.5*	.	.	87.3*
O=C(O)c1ccc(N/N=C/c2ccc(OC(=O)c3cccc(Cl)c3)cc2)cc1	-0.9	-1.4	42.6*	-4.2	79.8*	68.7*	85.2*	5.5	.	.	64.0*
Fc1ccc(-c2nnc(NC3=NCCCCC3)o2)cc1	54.5*	5.6	72.9*	-9.7	.	81.5*	81.5*	75.6*	49.5*	54.6*	56.8*
c1ccc(-c2ccc(C3=Nn4c(nnc4-c4cc(-c5ccccc5)n[nH]4)SC3)cc2)cc1	39.7	-17.7	-0.5	-0.5	-0.6	10.9	.	.	.	.	.
O=C(O)c1ccc(N/N=C/c2ccc3nccnc3c2)cc1	19.5	21.3	91.5*	-15.3	96.4*	99.0*	92.2*	85.1*	.	.	95.5*
Fc1ccc(-c2ncc3ccccn23)cc1	-5.4	-14.6	-2.0	-12.7	-26.4	-42.9	.	.	.	.	.
COc1ccc(S(=O)(=O)Nc2ccc3c(c2)C(=O)N([C@H](C)CO)C[C@H](C)[C@H](CN(C)Cc2ccncc2)O3)cc1	.	.	.	.	41.1	.	.	.	.	.	.
Cc1ccc(/C=C2\SC(=S)N(CCCC(=O)Nc3ccccn3)C2=O)cc1	68.9*	16.1	33.5*	0.6	.	53.2*	38.5*	-17.7	68.3*	51.5*	74.6*
C[C@H]1CCCCO[C@H](CN(C)C(=O)Nc2ccc(C(F)(F)F)cc2)[C@@H](C)CN([C@@H](C)CO)C(=O)c2cc(NC(=O)Nc3cccc4ccccc34)ccc2O1	.	.	.	.	1.4	.	.	.	.	.	.
Cc1ccc(C(=O)Nc2nc3ccccc3[nH]2)cc1	64.0*	-8.9	86.0*	-51.9*	89.1*	70.5*	89.3*	84.5*	48.8*	57.5*	63.5*
COC(=O)N1C(=O)[C@](c2ccccc2)(C2CCCC2)N1C(=O)OC	42.9	10.7	-1.3	-15.5	19.7	29.9	.	.	.	.	.
COc1ccc(C2C3=C(CC(C)(C)CC3=O)N(CCN3CCOCC3)C3=C2C(=O)CC(C)(C)C3)cc1	1.3	-23.3	3.8	8.5	10.0	9.6	.	.	.	.	.
CN(C)CC(=O)Nc1ccc2c(c1)[C@@H]1C[C@@H](CC(=O)N3CCc4ccccc4C3)O[C@H](CO)[C@@H]1O2	.	.	.	.	-25.7	.	.	.	.	.	.
CCc1nc2c(OCCC3CCCCC3)cccn2c1N(C=O)Cc1ccc(OC)cc1	.	8.7	.	-9.0	-12.7	16.1	.	.	.	.	.
CC1=NC(=O)C(N=Nc2ccccc2)N1c1ccccc1 (stereo not drawn)	-253.3	-1.5	-1.0	-0.3	.	-275.6	.	.	.	.	.
CS(=O)(=O)Nc1ccc2c(c1)[C@@H]1C[C@H](CC(=O)NCc3cccnc3)O[C@@H](CO)[C@@H]1O2	.	.	.	.	9.0	.	.	.	.	.	.
CN1c2ccc(-c3ccccc3F)cc2[C@H]2[C@H](CCN2C(=O)Nc2ccc(F)cc2)[C@H]1CO	.	.	.	.	49.3	.	.	.	.	.	.
CC1CCN(c2ccc(-c3cccc(NC(=O)C(F)(F)F)c3)nn2)CC1	72.9*	21.6	18.7*	-65.6*	96.9*	85.9*	56.4*	-18.4	68.8*	36.1*	87.2*
COc1ccccc1C(=O)Nc1nc2ccccc2[nH]1	98.4*	-6.5	97.9*	-73.6*	103.4*	97.8*	96.8*	91.5*	95.2*	6.2	91.8*
CC=Cc1ccc2n(c1=O)C[C@@H]1[C@@H](CO)[C@H](C(=O)N3CCN(C)CC3)N(Cc3ccccc3OC)[C@H]21 (mixture of isomers)	.	.	.	.	7.1	.	.	.	.	.	.
CC(=O)CSc1ccc(-c2nc3cc(C)c(C)cc3[nH]2)cn1	67.8*	-5.5	68.9*	-16.9	98.4*	84.5*	91.0*	56.6*	66.7*	66.3*	70.5*
COCCn1c(C)cc(C(=O)CSc2nnc(C)s2)c1C	51.7*	4.4	48.0*	-8.3	.	94.7*	80.3*	71.8*	61.5*	47.7*	74.5*
COc1ccc(C(=O)Nc2ccc(C)cn2)c(OC)c1	67.8*	-16.6	88.0*	-62.9*	.	74.3*	87.8*	81.8*	66.9*	85.1*	52.4*
SMILES	Mdm2 MdmX PPI	CF NFkB block	HSP90 inh	KKLEB cytotox	LGR2 antag	Peg3 prom inh-1	HSP90 confirm	FLuc counter-1	Mdm2-MdmX conf	FLuc counter-2	Peg3 prom inh-2
O=C1CCCCC1Sc1nnc(-c2ccc3c(c2)OCO3)o1 (stereo not drawn)	73.0*	-3.5	75.0*	-5.4	.	85.1*	93.5*	78.7*	69.3*	90.0*	74.3*
O=C(Cc1ccccc1)N1C[C@@H]2[C@H](c3ccccc31)[C@@H](CO)N2C(=O)C1CCCCC1	.	.	.	.	-0.2	.	.	.	.	.	.
COc1ccc2oc(=O)c(C(=O)Nc3ccccc3O)cc2c1	-240.5	-29.1	4.8	-8.6	17.0	-197.4	.	.	.	.	.
COc1cc(SC)ccc1C(=O)Nc1nc2ccccc2[nH]1	100.2*	38.1	98.8*	-95.9*	105.0*	109.1*	97.3*	92.1*	99.2*	1.5	96.3*
COc1ccccc1CNC(=O)C1CCN(Cc2nc(-c3cccc(Cl)c3)oc2C)CC1	20.2	2.4	-2.7	-4.8	.	-4.2	.	.	.	.	.
O=C(Nc1ccc2oc(=O)ccc2c1)c1cc2ccccc2o1	-112.1	-9.7	-1.8	-11.3	.	-418.8	.	.	.	.	.
COc1ccccc1/C=N/NC(=O)c1cccc(NC(=O)c2ccccc2C)c1	10.9	-4.6	7.4	-4.3	-6.1	13.6	.	.	.	.	.
O=C(Nc1ccc(Cl)cc1)Nc1cccc(C(=O)O)c1	-1.3	-4.5	78.2*	16.2	92.2*	52.7*	88.9*	86.7*	.	.	36.2
Cc1ccc(-c2cc3c(nn2)-c2ccccc2C3=O)cc1	-2.6	-3.2	28.4*	-74.6*	91.9*	76.1*	75.4*	89.1*	.	.	66.6*
